Seven molecules from ChEMBL document CHEMBL2218924, “A broad activity screen in support of a chemogenomic map for kinase signalling research and drug discovery” (Biochem J, 2013) can be followed below.

For experiment [1], the target named is Serine/threonine-protein kinase PAK 4 (Homo sapiens) (UniProt O96013). The following applies: at 1 µM.
The target is the same in experiment [2]. The settings on record: at 10 µM.
Experiment [3] addresses Serine/threonine-protein kinase PAK 5 (Homo sapiens) (UniProt Q9P286). The settings on record: at 1 µM.
Experiment [4] shares this target. The following applies: at 10 µM.
In experiment [5] the target is Serine/threonine-protein kinase PAK 6 (Homo sapiens) (UniProt Q9NQU5). The settings on record: at 1 µM.
The target is the same in experiment [6]. The settings on record: at 10 µM.
Experiment [7] deals with PAS domain-containing serine/threonine-protein kinase (Homo sapiens) (UniProt Q96RG2). The following applies: at 10 µM.
In experiment [8] the target is Activated CDC42 kinase 1 (Homo sapiens) (UniProt Q07912). The following applies: at 1 µM.
Experiment [9] shares this target. The settings on record: at 10 µM.
Experiment [10] concerns the target ALK tyrosine kinase receptor (Homo sapiens) (UniProt Q9UM73). The settings on record: at 1 µM.
For experiment [11] the target is unchanged. The following applies: at 10 µM.
Experiment [12] addresses T1, Activin receptor type-1B (Homo sapiens) (UniProt P36896).
T1 sequence (whole entry): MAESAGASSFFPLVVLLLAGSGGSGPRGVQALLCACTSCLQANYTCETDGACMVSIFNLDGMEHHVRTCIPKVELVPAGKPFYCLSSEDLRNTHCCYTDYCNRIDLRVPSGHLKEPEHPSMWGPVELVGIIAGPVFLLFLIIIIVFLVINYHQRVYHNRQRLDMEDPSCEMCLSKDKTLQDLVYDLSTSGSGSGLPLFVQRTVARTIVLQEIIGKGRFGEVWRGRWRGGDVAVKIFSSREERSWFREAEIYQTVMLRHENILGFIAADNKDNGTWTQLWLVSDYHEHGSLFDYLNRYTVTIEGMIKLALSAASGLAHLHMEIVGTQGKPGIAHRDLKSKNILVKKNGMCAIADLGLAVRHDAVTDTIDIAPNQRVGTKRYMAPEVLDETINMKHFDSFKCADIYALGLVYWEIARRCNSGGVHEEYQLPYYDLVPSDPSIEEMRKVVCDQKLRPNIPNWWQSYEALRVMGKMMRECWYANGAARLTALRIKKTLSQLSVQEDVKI
The settings on record: at 1 µM.

Experiment [13] addresses T1, Activin receptor type-1B (Homo sapiens). The following applies: at 10 µM.
The target of experiment [14] is T2, AMP-activated protein kinase (AMPK) alpha-1/beta-1/gamma-1 (Homo sapiens) (UniProt P54619+Q9Y478+Q13131). The settings on record: at 1 µM.
For experiment [15], the target named is T2, AMP-activated protein kinase (AMPK) alpha-1/beta-1/gamma-1 (Homo sapiens). The following applies: at 10 µM.
Experiment [16] deals with T3, AMP-activated protein kinase, AMPK (Homo sapiens) (UniProt P54646+O43741+P54619+Q9UGJ0+Q9Y478+Q13131+Q9UGI9). The settings on record: at 1 µM.
Experiment [17] concerns the target T3, AMP-activated protein kinase, AMPK (Homo sapiens). The following applies: at 10 µM.
Experiment [18] has as its target T4, NUAK family SNF1-like kinase 1 (Homo sapiens) (UniProt O60285).
T4 sequence (whole entry): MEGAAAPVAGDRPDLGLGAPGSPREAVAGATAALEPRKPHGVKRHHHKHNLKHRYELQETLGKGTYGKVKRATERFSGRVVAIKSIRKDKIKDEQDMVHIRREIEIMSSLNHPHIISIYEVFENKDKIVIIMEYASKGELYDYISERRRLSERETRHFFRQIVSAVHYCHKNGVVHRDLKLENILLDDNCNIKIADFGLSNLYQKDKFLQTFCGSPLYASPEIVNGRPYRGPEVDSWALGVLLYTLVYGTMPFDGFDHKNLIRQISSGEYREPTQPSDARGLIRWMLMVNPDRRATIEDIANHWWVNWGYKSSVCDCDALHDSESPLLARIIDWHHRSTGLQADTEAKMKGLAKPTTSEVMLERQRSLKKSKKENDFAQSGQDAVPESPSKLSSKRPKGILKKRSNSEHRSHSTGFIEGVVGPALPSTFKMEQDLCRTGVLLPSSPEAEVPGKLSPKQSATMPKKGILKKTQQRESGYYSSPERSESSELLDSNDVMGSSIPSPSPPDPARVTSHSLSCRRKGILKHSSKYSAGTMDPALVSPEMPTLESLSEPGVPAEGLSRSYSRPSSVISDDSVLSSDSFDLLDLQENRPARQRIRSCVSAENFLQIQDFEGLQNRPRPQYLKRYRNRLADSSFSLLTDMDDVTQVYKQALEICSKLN
The settings on record: at 1 µM.

Experiment [19] has as its target T4, NUAK family SNF1-like kinase 1 (Homo sapiens). The settings on record: at 10 µM.
The target of experiment [20] is T5, Mitogen-activated protein kinase kinase kinase 5 (Homo sapiens) (UniProt Q99683).
T5 sequence (whole entry): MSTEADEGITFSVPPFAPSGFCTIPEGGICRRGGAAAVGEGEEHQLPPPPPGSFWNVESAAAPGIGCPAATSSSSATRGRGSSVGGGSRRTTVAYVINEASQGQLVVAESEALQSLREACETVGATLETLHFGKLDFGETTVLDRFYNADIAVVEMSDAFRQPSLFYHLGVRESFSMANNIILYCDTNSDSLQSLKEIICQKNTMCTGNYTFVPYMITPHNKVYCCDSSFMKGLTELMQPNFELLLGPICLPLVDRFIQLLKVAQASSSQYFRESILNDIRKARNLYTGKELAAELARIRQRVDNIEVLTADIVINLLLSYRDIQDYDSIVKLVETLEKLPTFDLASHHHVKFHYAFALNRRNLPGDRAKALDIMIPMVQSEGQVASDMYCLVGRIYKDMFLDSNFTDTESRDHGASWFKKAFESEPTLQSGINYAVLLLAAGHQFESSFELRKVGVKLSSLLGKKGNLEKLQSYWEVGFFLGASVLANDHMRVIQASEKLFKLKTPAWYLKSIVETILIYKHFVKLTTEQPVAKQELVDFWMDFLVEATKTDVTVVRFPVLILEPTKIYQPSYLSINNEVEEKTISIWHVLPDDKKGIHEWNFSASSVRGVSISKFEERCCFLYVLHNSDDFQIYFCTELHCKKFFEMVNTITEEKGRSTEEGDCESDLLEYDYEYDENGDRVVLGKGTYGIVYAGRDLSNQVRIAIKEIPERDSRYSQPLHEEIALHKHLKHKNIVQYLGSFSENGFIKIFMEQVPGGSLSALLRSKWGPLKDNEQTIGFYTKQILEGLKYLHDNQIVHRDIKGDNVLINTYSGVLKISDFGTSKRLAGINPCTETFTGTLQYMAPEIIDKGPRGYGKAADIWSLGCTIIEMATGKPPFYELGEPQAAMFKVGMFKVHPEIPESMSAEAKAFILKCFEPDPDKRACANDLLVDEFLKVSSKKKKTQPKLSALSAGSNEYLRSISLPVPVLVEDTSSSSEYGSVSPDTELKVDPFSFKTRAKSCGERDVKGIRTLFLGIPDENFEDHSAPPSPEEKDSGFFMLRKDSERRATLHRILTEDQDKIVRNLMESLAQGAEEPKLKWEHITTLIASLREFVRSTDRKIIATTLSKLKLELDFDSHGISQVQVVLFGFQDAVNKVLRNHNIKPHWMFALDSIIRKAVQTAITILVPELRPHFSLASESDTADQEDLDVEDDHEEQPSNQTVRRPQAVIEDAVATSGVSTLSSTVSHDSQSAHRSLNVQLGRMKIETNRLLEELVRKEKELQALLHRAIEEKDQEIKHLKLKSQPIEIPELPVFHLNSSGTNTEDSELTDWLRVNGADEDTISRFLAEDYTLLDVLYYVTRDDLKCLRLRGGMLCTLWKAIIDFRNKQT
The settings on record: at 1 µM.

PAS domain-containing serine/threonine-protein kinase (Homo sapiens), sequence (Q96RG2 whole entry, the tested form may be a part): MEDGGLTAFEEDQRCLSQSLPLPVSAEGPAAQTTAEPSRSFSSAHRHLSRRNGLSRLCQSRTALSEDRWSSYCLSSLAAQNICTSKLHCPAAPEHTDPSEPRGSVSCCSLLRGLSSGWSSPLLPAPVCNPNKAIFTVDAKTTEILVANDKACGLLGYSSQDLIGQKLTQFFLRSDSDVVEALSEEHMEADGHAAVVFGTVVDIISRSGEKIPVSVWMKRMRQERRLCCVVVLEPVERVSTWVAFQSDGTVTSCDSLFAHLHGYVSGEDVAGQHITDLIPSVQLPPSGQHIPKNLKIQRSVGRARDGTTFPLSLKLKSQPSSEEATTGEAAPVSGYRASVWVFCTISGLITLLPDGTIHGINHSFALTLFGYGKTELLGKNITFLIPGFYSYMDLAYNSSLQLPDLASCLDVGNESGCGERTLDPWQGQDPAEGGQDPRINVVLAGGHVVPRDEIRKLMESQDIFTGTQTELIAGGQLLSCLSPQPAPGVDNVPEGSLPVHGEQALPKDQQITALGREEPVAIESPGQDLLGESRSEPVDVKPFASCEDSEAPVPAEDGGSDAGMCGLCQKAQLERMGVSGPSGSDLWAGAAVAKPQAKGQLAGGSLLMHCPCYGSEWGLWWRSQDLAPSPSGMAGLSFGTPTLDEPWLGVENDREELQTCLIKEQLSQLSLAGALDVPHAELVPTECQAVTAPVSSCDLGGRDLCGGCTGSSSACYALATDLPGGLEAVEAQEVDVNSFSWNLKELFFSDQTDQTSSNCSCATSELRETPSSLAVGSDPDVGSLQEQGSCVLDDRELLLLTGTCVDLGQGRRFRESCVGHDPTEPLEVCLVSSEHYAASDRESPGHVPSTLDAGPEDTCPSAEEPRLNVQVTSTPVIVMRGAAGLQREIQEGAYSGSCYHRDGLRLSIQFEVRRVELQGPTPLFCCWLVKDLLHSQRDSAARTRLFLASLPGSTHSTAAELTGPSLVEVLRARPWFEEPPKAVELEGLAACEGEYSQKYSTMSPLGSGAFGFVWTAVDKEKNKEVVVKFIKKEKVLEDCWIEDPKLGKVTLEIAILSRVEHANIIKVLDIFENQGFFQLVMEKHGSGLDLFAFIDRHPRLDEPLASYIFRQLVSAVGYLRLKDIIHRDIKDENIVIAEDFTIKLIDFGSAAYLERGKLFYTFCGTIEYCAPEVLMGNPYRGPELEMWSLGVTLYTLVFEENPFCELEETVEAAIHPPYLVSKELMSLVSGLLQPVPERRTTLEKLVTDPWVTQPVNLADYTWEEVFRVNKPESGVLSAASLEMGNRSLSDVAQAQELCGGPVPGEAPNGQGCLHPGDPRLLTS
T2 sequence (P54619 whole entry): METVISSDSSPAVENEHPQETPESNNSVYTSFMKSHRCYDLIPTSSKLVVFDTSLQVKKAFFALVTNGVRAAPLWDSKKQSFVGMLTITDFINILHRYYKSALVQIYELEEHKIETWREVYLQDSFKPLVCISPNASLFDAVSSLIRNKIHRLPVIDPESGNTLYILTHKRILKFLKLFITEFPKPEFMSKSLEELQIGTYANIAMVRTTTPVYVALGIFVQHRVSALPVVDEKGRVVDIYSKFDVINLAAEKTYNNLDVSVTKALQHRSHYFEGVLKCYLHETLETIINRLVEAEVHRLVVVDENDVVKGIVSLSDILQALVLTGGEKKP
T2 sequence (Q13131 whole entry partner): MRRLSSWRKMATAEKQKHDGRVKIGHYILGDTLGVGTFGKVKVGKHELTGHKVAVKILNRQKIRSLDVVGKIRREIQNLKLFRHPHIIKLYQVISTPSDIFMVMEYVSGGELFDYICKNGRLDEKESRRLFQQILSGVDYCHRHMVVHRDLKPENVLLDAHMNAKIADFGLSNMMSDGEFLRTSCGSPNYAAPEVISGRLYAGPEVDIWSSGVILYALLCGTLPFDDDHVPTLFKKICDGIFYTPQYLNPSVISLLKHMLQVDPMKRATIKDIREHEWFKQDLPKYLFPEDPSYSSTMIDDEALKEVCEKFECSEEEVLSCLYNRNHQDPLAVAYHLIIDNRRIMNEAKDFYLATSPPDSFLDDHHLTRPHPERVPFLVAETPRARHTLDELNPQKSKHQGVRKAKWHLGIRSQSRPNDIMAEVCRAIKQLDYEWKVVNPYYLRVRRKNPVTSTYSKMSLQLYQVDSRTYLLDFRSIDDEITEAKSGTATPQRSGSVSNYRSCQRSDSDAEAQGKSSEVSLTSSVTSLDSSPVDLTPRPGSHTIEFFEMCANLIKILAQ
T2 sequence (Q9Y478 2-270 partner limits assumed): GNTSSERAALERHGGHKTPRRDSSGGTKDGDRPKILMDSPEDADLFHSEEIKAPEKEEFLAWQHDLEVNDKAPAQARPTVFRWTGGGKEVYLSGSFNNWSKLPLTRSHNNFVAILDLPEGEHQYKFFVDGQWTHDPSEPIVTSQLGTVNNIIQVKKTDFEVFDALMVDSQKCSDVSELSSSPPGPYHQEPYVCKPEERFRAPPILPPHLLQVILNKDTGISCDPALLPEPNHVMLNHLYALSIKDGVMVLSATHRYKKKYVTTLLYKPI
Serine/threonine-protein kinase PAK 4 (Homo sapiens), sequence (O96013 whole entry, looked up): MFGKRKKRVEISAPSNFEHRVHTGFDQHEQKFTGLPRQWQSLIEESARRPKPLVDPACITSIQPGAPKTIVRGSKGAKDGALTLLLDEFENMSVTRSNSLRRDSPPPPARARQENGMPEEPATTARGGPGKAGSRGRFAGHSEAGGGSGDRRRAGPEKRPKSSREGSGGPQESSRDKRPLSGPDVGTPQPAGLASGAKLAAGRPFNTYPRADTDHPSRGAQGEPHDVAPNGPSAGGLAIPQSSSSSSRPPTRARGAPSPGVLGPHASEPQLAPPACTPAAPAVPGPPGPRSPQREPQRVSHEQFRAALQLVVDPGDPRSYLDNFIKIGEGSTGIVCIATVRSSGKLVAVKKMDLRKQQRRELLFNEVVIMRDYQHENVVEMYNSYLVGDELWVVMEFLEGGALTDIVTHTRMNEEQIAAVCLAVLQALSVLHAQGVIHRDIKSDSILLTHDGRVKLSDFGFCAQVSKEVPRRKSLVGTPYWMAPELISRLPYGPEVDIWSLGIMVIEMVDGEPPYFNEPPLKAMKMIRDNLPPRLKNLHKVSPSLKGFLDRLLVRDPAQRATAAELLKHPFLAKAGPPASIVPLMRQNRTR
Serine/threonine-protein kinase PAK 5 (Homo sapiens), sequence (Q9P286 whole entry, looked up): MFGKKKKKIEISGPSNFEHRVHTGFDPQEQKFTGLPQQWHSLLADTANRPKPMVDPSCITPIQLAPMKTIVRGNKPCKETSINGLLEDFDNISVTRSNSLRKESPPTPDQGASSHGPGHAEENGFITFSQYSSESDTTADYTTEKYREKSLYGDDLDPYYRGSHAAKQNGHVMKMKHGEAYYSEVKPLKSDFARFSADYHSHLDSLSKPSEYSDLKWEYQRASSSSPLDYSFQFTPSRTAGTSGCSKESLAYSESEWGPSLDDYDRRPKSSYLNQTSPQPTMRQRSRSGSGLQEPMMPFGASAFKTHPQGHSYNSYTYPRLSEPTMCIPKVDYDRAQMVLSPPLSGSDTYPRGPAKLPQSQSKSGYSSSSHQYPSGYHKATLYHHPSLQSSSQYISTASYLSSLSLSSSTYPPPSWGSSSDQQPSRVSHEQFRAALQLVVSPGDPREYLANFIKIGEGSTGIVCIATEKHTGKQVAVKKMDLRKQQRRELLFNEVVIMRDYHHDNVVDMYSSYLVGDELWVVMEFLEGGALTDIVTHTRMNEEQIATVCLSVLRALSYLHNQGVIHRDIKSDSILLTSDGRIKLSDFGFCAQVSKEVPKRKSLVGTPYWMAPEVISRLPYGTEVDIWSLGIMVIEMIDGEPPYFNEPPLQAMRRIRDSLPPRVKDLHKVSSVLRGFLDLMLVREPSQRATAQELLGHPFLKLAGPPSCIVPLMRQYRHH
Activated CDC42 kinase 1 (Homo sapiens), sequence (Q07912 whole entry, looked up): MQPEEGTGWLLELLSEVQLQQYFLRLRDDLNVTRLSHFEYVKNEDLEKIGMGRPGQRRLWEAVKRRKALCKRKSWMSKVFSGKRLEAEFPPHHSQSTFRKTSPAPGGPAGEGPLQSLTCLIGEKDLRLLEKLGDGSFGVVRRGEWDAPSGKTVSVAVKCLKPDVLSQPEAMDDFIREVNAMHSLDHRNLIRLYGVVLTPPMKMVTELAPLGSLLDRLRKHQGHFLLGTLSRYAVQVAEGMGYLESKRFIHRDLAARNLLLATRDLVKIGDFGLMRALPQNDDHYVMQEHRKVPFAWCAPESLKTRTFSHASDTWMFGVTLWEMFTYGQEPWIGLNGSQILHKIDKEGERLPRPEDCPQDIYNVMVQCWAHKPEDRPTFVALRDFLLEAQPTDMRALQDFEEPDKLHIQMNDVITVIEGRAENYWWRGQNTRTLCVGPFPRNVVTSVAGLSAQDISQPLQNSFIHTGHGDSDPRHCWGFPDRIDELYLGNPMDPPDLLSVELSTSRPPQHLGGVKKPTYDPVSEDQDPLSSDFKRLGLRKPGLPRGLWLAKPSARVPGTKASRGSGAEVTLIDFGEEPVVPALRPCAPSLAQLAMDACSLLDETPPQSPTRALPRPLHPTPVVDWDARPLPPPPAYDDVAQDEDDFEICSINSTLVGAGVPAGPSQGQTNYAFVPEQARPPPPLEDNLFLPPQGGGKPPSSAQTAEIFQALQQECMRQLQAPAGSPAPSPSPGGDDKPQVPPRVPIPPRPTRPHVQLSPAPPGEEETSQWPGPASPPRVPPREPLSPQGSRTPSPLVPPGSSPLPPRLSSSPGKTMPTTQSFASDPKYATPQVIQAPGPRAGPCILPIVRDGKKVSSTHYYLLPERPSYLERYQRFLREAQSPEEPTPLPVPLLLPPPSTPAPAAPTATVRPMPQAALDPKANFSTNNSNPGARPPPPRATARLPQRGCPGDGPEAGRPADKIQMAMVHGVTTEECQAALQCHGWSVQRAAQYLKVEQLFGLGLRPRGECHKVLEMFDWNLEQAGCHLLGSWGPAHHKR

Regarding `Cc1cc(Nc2nc(-c3ccccc3)nc3ccccc23)n[nH]1`, the residual activity in experiment [1] amounted to 9%; in experiment [2], 2%; in experiment [3], 21%; in [4], 3%; in [5], 47%; in experiment [6], 7%. Besides, the residual activity in experiment [7] was 121%; in experiment [8], 13%; in experiment [9] it was 0%; in experiment [10], 70%; in experiment [11], 15%; in experiment [12], 96%. Further, the residual activity in [13] worked out at 76%; in experiment [14], 15%; in [15], 3%; in [16], 5%; in experiment [17], 3%; in experiment [18], 3%. The residual activity is -1% in experiment [19] and 94% in experiment [20].

Turning to `CCC(=O)Nc1ccc2ncnc(Nc3cccc(Br)c3)c2c1`, the residual activity in experiment [1] came out at 99%; in experiment [2], 86%; in [3], 97%; in experiment [4], 98%; in [5] it was 107%; in [6], 93%. Further, the residual activity in experiment [7] came to 36%; in [8], 70%; in experiment [9], 36%; in experiment [10], 81%; in experiment [11] it was 88%; in experiment [12] it was 125%. Further, the residual activity worked out at 105% in experiment [13]; 103% in experiment [14]; 94% in [15]; 105% in experiment [16]; 87% in experiment [17]; 99% in experiment [18]. Moreover, the residual activity was 92% in experiment [19] and 108% in experiment [20].

For `COc1ccc(S(=O)(=O)N(CCO)c2ccccc2CN(C)C/C=C/c2ccc(Cl)cc2)cc1`, the residual activity in [1] was found to be 94%; in experiment [2] it was 93%; in experiment [3], 100%; in experiment [4], 77%; in experiment [5] it was 105%; in experiment [6] it was 64%. Besides, the residual activity is 87% in experiment [7]; 68% in experiment [8]; 60% in experiment [9]; 68% in [10]; 59% in [11]; 96% in experiment [12]. Moreover, the residual activity in experiment [13] was 102%; in experiment [14], 104%; in experiment [15], 76%; in [16], 99%; in experiment [17] it was 74%; in [18] it was 100%. Further, the residual activity in experiment [19] is 75%; in [20], 94%.

On to `Oc1n[nH]c2nnc(-c3c(-c4ccccc4)nn4ccccc34)cc12`, for which the residual activity is 95% in [1]; 92% in experiment [2]; 101% in [3]; 101% in [4]; 98% in experiment [5]; 98% in experiment [6]. Further, the residual activity stood at 104% in experiment [7]; 29% in experiment [8]; 14% in [9]; 92% in experiment [10]; 89% in experiment [11]; 115% in [13]. The residual activity in [14] worked out at 86%; in experiment [15], 82%; in experiment [16], 97%; in experiment [17] it was 90%; in experiment [18] it was 100%; in experiment [19], 45%. Moreover, the residual activity in experiment [20] was 111%.

In the case of `Cn1cc(/C=C2\C(=O)Nc3ccc(S(N)(=O)=O)cc32)c2ccccc21`, the residual activity is 28% in [1]; 7% in experiment [2]; 41% in experiment [3]; 26% in experiment [4]; 46% in [5]; 22% in experiment [6]. In addition, the residual activity in [7] is 71%; in experiment [8], 60%; in experiment [9] it was 36%; in experiment [10], 56%; in experiment [11] it was 31%; in [12], 118%. Besides, the residual activity in [13] was 104%; in experiment [14], 9%; in experiment [15] it was 4%; in experiment [16] it was 9%; in experiment [17], 4%; in experiment [18], 18%. Moreover, the residual activity amounted to 11% in experiment [19] and 29% in [20].

On to `COc1cc2ncnc(Nc3ccc(NC(=O)c4ccccc4)cc3)c2cc1OC`, for which the residual activity in [1] turned out to be 101%; in experiment [2] it was 103%; in [3] it was 89%; in experiment [4], 68%; in experiment [5], 108%; in experiment [6], 92%. Also, the residual activity in experiment [7] was 67%; in [8], 13%; in experiment [9], 1%; in experiment [10] it was 107%; in experiment [11], 57%; in [13] it was 105%. In addition, the residual activity in experiment [15] was 90%; in [17], 88%; in experiment [19] it was 86%; in [20], 103%.

With `CC(=O)O/N=C1\C(=C2\C(=O)Nc3cc(Br)ccc32)Nc2ccccc21`, the residual activity turned out to be 100% in experiment [1]; 67% in experiment [2]; 88% in [3]; 63% in experiment [4]; 89% in [5]; 67% in experiment [6]. The residual activity turned out to be 108% in experiment [7]; 48% in [8]; 15% in experiment [9]; 58% in experiment [10]; 40% in experiment [11]; 100% in experiment [12]. Further, the residual activity was 119% in [13]; 60% in experiment [14]; 9% in experiment [15]; 46% in [16]; 11% in experiment [17]; 56% in experiment [18]. The results for the residual activity in experiment [19] and in experiment [20] were 19% and 92%, respectively.
